Data from PubChem BioAssay AID1117319 (Southern Research Institute, 2015).
Hit rate of the full screen: of about 260,000 compounds, about 1,500 (0.58%) were called active. Not shown: some 5% with an inconclusive outcome. A selection follows. Entries with a potency or affinity are not part of this list. Unmarked numbers belong to inactive results.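 The calls were made as follows: active = inhibition above a set limit at one or more doses, reproduced on every date tested; inconclusive = results disagree between test dates, or hit never tested in dose response; inactive = the rest.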

biological target: Virion infectivity factor (Human immunodeficiency virus type 1 group M subtype B (isolate BH10)) + Virion infectivity factor (Human immunodeficiency virus type 1 group M subtype B (isolate BRU/LAI)) + Virion infectivity factor (Human immunodeficiency virus type 1 group M subtype B (isolate PCV12)) + Virion infectivity factor (Human immunodeficiency virus type 1 group M subtype B (isolate HXB2)) + DNA dC->dU-editing enzyme APOBEC-3G (Homo sapiens) (UniProt P69720+P69721+P69722+P69723+Q9HC16); assay: inhibitors of Vif binding to APOBEC3G peptide, primary screen, biochemical, TR-FRET, GST-Vif 1-94, biotin-A3G peptide, dose response retest (AID 1117319); conditions: hits give high values;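 also: Vif residues 1-94 fused to GST binding biotinylated APOBEC3G peptide 110-148; 0% = full assay without inhibitor and 100% = GST in place of GST-Vif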

| Structure (SMILES) | inhibition [%] |
| --- | --- |
| O=C(COC(=O)c1ccccc1Sc1ccc(C(F)(F)F)cc1[N+](=O)[O-])NC(=O)NC1CCCC1 | -2.59 |
| CCCN1C(=O)/C(=c2\sc3nc(=O)c(Cc4ccc(C)cc4)nn3c2=O)c2ccccc21 | 1.89 |
| CC1(C(=O)O)CCC(C(=O)NNC(=O)c2ccccc2O)C1(C)C (stereo not drawn) | -0.63 |
| COc1cc(/C=C2\SC(=O)N(CCNC(=O)c3c(C)noc3C)C2=O)cc(OC)c1OC | -5.96 |
| Cc1ccc(S(=O)(=O)N2CCOCC2)cc1NC(=O)COC(=O)c1ccc2c(c1)OCCO2 | -7.03 |
| O=C1N/C(=C/c2cccn2-c2ccc(F)cc2)C(=O)N1Cc1ccccc1F | 5.17 |
| O=C1N/C(=C/c2cccn2-c2ccccc2)C(=O)N1Cc1ccc(F)cc1 | 15.6 |
| COc1ccc(NC(=O)CN(C)C(=O)C2CC(=O)N(c3cccc4ccccc34)C2)cc1 (stereo not drawn) | 2.19 |
| COc1cc2c(cc1OC)C(c1cccc(OC)c1OC)CC(=O)N2 (stereo not drawn) | 2.22 |
| COc1cc(C2CC(=O)Nc3cc(C)c(C)cc32)cc(OC)c1OC (stereo not drawn) | -9.63 |
| CC(C)(C)NC(=O)C(c1ccncc1)N(C(=O)CNC(=O)c1ccco1)c1ccc(F)cc1 (stereo not drawn) | 5.09 |
| O=C(NCC(=O)N(c1ccc2c(c1)OCO2)C(C(=O)NC1CCCC1)c1ccncc1)c1ccco1 (stereo not drawn) | 21.4 |
| COc1cccc(NC(=O)CN(C)C(=O)CCCc2nc3ccccc3c(=O)[nH]2)c1 | 4.69 |
| CCCCCOc1ccc(C2NC(=O)NC2=O)cc1 (stereo not drawn) | 0.64 |
| CCN(c1ccc(OC)cc1)S(=O)(=O)c1nnc(NC(=O)COc2ccccc2)s1 | 6.53 |
| O=C(CN1C(=O)CCSc2ccccc21)Nc1ccc2c(c1)OCCO2 | 4.27 |
| COC(=O)c1ccc(COc2ccccc2/C=C(\C#N)C(=O)Nc2ccc(C)cc2)cc1 | -4.01 |
| COC(=O)c1ccc(COc2ccccc2/C=C(\C#N)C(=O)Nc2c(C)cccc2C)cc1 | -2.89 |
| COCCNC(=O)C1(C)Oc2ccccc2NC1=O (stereo not drawn) | 1.83 |
| Cc1oc(-c2ccccc2F)nc1CS(=O)(=O)CC(=O)N1CCN(Cc2ccccc2)CC1 | 5.89 |
| CCOC(=O)CN(C(=O)CSc1nnc(COc2ccc(OC)cc2)n1C)c1ccccc1 | 0.19 |
| CCOc1ccc(-c2nnn(CC(=O)c3ccc4c(c3)OCCO4)n2)cc1 | -11.1 |
| COc1ccc(-c2nnn(CC(=O)c3ccc4c(c3)OCCO4)n2)cc1OC | 21.5 |
| CN(C)c1ccc(CNC(=O)C2CCN(S(=O)(=O)c3ccc4c(c3)oc(=O)n4C)CC2)cc1 | -3.31 |

| Structure (SMILES) | inhibition [%] |
| --- | --- |
| COc1ccc2c3c(cccc13)OCC2=O | 24.2 |
| CCC1=NNc2cccc3c(OC)ccc1c23 | 10.8 |
| COc1ccccc1NC(=O)c1nnn(Cc2ccccc2)c1NC(=O)C(F)(F)F | 0.14 |
| CCn1cc(S(=O)(=O)Nc2nc3ccc(OC)cc3s2)cn1 | -2.85 |
| Cn1c(SCc2ccccc2)nccc1=O | 1.19 |
| Nc1ccccc1SCc1ccccc1 | -5.9 |
| CCOC(=O)c1nnc2cc(-c3ccc(Br)cc3)nn2c1C | 1.62 |
| COc1ccccc1OCCSc1nc(N)cc(N)n1 | 4.3 |
| COc1ccc2nc3cccc(OC)c3nc2c1 | 15.1 |
| COc1ccc2nc3ccccc3nc2c1NC(=O)c1ccc(Br)cc1 | -5.53 |
| Cc1ccc(-n2nc(-c3ccco3)cc2C(=O)NCc2cccnc2)cc1 | 9.86 |
| CCOC(=O)c1cc(-c2ccco2)nn1-c1ccc(C)cc1 | -3.18 |
| CN(C)C(=O)CSc1nnc([C@H](Cc2ccccc2)NC(=O)OC(C)(C)C)o1 | -2.79 |
| O=S1(=O)N=C(Nc2ccc(N3CCOCC3)c(Cl)c2)c2ccccc21 | 12.7 |
| O=C(CCC(=O)c1cccs1)NCc1ccc(Cl)cc1 | 1.67 |
| CCCC(=NCc1ccccc1)C1=C(O)C(C(=O)OC)C(C)(C)CC1=O (stereo not drawn) | 3.41 |
| CCCC(=Nc1ccccc1)C1=C(O)C(C(=O)OC)C(C)(C)CC1=O (stereo not drawn) | 26.8 |
| CCCC(=O)C1=C(O)C(C(=O)OC)C(C)(C)CC1=Nc1ccc(N)cc1 (stereo not drawn) | 0.65 |
| CCC(=NCc1ccccc1)C1=C(O)C(C(=O)OC)C(C)(C)CC1=O (stereo not drawn) | 5.76 |
| O=S(=O)(NCCN1CCN(S(=O)(=O)c2ccccc2F)CC1)c1ccccc1F | 1.35 |
| O=C1NC(=O)/C(=C\c2cn(CC(=O)N3CCOCC3)c3ccccc23)S1 | -3.19 |
| O=C(COC(=O)/C=C/c1cc(Br)ccc1F)Nc1ccc2[nH]c(=O)[nH]c2c1 | -2.89 |
| Cc1cccc(N2CC(C(=O)O)CC2=O)c1 (stereo not drawn) | -2.42 |
| Cc1ccc(SCC(=O)Nc2nnc(-c3ccco3)o2)cc1 | 6.62 |
